Reference: the supplement of paper PMC10849652
Targets with a hit are over-represented here; the source holds about 7,900 in all. About 0.6% of all pairs of compound and target were hits.

How the values were obtained:
Assay in all cases: log2 fold change, soluble protein after heating vs DMSO (PISA); higher = thermal stabilisation; K562 cells, 10 uM, 30 min; active = over 0.2 and 3.5 SD of the protein, either way, in both replicates (recomputed)
[1] = compound: NC(=O)Nc1cc(-c2cccc(F)c2)sc1C(=O)N[C@H]1CCCNC1
How it was run: (§1)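 For each measurement, 10 μM compound was applied for 30 min to K562 cells at 2×10^6 cells/mL. Aliquots were heated for 3 min across 48°C-58°C, pooled, and extracted in PBS with 0.5% NP-40 at 4°C; the supernatant after 21,000xg for 90 min was soluble protein. This was quantified by TMTpro 16plex LC-MS/MS with channel sums equalised, and thermal stability was reported relative to control samples from duplicates, on a log2 fold-change scale.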

[2] = compound: NC(=O)c1cnc(N[C@@H]2CCCC[C@@H]2N)nc1Nc1cccc(-n2nccn2)c1
How it was run: as §1

[3] = compound: NC1(c2ccc(-c3nc4ccn5c(=O)[nH]nc5c4cc3-c3ccccc3)cc2)CCC1
How it was run: as §1

[4] = compound: NCC(=O)Nc1ccc(-n2nc(C(F)(F)F)cc2-c2ccc3c(ccc4ccccc43)c2)cc1
How it was run: as §1

entinostat = compound: Nc1ccccc1NC(=O)c1ccc(CNC(=O)OCc2cccnc2)cc1 [entinostat]
How it was run: as §1

vorinostat = compound: O=C(CCCCCCC(=O)Nc1ccccc1)NO [vorinostat]
How it was run: as §1

citarinostat = compound: O=C(CCCCCCNC(=O)c1cnc(N(c2ccccc2)c2ccccc2Cl)nc1)NO [citarinostat]
How it was run: as §1

silmitasertib = compound: O=C(O)c1ccc2c(c1)nc(Nc1cccc(Cl)c1)c1ccncc12 [silmitasertib]
How it was run: as §1

[5] = compound: O=C1NC(=O)C(c2cnc3ccccn23)=C1c1cn2c3c(cc(F)cc13)CN(C(=O)N1CCCCC1)CC2
How it was run: as §1

[6] = compound: c1cc(OCCN2CCCCC2)cc(-c2n[nH]c3ccc(-c4nnc[nH]4)cc23)c1
How it was run: as §1

entospletinib = compound: c1cn2cc(-c3ccc4cn[nH]c4c3)nc(Nc3ccc(N4CCOCC4)cc3)c2n1 [entospletinib]
How it was run: as §1

Measured: log2 fold change

AUP1 (UniProt Q9Y679)
Sequence of UniProt Q9Y679 (Q9Y679 whole entry, looked up): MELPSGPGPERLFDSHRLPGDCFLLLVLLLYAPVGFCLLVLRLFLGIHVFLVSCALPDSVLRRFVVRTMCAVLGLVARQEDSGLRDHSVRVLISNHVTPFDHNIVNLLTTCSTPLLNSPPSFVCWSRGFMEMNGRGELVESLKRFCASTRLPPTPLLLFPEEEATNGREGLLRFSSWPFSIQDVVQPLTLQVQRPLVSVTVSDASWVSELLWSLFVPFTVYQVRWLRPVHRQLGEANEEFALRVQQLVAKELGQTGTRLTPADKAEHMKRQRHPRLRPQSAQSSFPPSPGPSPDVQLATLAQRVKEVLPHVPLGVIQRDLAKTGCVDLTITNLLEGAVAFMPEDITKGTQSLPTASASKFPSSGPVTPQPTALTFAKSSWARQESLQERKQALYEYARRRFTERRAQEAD
active: [3] -0.236
inactive: [1] -0.013 | [2] -0.082 | [4] -0.107 | entinostat 0.061 | vorinostat 0.135 | citarinostat 0.067 | silmitasertib 0.019 | [5] 0.064 | [6] -0.051 | entospletinib -0.025

ACADM isoform 2 (UniProt P11310)
Sequence of UniProt P11310 (P11310 whole entry, looked up): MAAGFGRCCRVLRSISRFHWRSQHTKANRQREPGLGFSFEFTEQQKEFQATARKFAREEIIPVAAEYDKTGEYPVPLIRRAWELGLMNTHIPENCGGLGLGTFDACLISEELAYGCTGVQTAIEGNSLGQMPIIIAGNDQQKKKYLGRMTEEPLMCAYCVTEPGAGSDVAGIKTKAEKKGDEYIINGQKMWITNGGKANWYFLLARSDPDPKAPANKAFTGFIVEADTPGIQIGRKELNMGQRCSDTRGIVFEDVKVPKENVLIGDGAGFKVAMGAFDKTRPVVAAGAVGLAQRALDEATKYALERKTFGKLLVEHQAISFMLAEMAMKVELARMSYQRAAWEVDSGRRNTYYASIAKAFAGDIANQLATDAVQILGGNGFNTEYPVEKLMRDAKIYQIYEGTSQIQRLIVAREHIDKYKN
inactive: [1] -0.044 | [2] 0.01 | [3] -0.024 | [4] 0.029 | entinostat -0.019 | vorinostat -0.007 | citarinostat 0.037 | silmitasertib -0.032 | [5] -0.101 | [6] 0.009 | entospletinib -0.001

ACVR1 (UniProt Q04771)
Sequence of UniProt Q04771 (Q04771 whole entry, looked up): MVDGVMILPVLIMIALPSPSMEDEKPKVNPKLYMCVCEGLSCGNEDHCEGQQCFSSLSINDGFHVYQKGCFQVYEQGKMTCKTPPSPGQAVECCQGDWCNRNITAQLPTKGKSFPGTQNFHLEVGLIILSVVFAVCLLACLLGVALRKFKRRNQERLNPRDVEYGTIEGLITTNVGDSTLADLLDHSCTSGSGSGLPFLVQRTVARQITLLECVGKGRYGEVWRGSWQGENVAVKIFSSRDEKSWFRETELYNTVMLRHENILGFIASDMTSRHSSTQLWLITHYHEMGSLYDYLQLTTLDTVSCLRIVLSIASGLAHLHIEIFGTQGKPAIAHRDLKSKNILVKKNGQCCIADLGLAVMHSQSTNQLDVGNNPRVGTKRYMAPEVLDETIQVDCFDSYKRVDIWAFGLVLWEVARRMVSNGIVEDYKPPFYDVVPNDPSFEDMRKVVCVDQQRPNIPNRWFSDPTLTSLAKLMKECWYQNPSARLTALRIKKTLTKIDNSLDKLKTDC
inactive: [1] 0.044 | [2] 0.074 | [3] 0 | [4] 0.089 | entinostat 0.137 | vorinostat -0.255 | citarinostat 0.07 | silmitasertib 0.046 | [5] -0.069 | [6] 0.027 | entospletinib -0.053

BZW1 isoform 3 (UniProt Q7L1Q6)
Sequence of UniProt Q7L1Q6 (Q7L1Q6 whole entry, looked up): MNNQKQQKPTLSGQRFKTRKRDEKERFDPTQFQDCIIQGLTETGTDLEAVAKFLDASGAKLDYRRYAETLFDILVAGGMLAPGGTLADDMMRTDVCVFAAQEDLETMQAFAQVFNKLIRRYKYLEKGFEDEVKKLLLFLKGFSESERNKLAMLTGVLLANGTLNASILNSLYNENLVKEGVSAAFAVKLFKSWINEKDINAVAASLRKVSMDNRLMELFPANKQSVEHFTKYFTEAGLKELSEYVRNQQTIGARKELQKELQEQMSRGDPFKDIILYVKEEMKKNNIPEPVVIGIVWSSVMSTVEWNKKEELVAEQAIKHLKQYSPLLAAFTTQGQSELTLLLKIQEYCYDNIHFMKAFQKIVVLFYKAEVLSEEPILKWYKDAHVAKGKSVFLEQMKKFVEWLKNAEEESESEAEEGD
inactive: [1] 0.071 | [2] -0.054 | [3] -0.246 | [4] -0.093 | entinostat 0.165 | vorinostat 0.209 | citarinostat 0.075 | silmitasertib 0.02 | [5] 0.019 | [6] -0.081 | entospletinib 0.03

BID isoform 2 (UniProt P55957)
Sequence of UniProt P55957 (P55957 whole entry, looked up): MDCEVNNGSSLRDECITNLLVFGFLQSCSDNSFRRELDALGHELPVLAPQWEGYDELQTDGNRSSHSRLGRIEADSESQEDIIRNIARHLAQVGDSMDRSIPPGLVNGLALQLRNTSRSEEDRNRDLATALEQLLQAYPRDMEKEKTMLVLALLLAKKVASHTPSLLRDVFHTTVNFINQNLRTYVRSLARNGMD
inactive: [1] 0.032 | [2] 0.019 | [3] -0.037 | [4] 0.052 | entinostat -0.018 | vorinostat -0.039 | citarinostat 0.006 | silmitasertib -0.008 | [5] 0.042 | [6] 0.005 | entospletinib 0.025

ALG5 (UniProt Q9Y673)
Sequence of UniProt Q9Y673 (Q9Y673 whole entry, looked up): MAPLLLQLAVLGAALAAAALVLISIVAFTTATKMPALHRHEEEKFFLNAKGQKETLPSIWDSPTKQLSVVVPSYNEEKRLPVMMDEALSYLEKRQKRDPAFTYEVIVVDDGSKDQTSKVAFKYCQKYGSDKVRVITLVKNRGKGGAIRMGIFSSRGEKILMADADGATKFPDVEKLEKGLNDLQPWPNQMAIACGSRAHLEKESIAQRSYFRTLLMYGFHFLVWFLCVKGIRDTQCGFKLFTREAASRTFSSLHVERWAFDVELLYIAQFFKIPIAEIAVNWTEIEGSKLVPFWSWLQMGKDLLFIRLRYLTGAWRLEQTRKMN
inactive: [1] -0.047 | [2] -0.129 | [3] -0.029 | [4] -0.031 | entinostat 0.02 | vorinostat 0.052 | citarinostat 0.051 | silmitasertib 0.075 | [5] -0.106 | [6] 0.08 | entospletinib -0.005

ARFGEF1 (UniProt Q9Y6D6)
Sequence of UniProt Q9Y6D6 (Q9Y6D6 whole entry, looked up): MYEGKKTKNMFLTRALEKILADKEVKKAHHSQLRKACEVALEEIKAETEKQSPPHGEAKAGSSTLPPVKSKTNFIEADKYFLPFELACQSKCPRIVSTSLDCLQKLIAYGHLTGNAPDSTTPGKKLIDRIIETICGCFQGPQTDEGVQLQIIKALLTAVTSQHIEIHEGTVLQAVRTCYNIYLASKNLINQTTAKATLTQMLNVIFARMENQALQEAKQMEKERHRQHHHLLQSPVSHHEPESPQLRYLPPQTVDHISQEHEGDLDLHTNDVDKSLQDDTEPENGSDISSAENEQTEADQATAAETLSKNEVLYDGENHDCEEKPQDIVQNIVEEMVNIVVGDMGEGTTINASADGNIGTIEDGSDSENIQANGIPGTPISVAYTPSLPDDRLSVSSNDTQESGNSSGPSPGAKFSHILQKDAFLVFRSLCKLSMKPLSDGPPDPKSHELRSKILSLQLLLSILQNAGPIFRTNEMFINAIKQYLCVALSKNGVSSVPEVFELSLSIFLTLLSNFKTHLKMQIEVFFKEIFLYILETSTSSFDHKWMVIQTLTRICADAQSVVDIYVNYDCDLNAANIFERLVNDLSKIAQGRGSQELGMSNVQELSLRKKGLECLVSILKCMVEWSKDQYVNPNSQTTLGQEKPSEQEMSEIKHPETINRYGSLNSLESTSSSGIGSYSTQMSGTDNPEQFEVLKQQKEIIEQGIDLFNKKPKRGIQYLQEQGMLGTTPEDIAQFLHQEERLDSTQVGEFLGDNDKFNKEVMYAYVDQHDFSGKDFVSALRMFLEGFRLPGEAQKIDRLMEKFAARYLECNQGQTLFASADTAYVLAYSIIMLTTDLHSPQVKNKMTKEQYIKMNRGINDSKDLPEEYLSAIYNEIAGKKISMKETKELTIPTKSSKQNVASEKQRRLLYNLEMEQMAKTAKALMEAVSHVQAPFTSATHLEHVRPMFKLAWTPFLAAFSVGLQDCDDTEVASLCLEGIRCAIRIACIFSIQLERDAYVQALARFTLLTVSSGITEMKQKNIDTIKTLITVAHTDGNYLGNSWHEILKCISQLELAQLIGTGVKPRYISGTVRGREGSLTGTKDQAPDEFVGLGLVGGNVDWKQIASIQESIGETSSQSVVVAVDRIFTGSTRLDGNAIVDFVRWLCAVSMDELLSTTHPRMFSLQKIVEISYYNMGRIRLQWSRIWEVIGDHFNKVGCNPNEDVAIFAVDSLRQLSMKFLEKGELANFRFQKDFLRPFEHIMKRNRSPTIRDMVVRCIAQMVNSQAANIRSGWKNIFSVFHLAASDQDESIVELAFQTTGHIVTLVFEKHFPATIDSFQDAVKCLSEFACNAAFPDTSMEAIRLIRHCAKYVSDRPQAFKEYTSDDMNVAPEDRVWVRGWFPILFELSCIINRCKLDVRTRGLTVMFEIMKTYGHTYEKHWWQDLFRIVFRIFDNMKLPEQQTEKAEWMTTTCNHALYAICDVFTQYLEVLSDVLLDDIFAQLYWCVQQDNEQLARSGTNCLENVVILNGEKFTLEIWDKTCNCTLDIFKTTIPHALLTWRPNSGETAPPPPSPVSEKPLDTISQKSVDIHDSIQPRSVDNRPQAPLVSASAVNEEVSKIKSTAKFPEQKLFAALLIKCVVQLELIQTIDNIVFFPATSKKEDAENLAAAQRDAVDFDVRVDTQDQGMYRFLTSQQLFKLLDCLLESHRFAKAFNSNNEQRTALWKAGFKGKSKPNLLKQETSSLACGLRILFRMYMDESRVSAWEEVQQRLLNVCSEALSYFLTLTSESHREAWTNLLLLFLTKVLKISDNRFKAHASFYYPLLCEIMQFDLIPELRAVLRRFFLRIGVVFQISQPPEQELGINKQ
inactive: [1] 0.028 | [2] 0.121 | [3] -0.023 | [4] 0.006 | entinostat -0.044 | vorinostat 0.02 | citarinostat 0.009 | silmitasertib 0.065 | [5] 0.023 | [6] 0.069 | entospletinib -0.009

AURKA (UniProt O14965)
Sequence of UniProt O14965 (O14965 whole entry, looked up): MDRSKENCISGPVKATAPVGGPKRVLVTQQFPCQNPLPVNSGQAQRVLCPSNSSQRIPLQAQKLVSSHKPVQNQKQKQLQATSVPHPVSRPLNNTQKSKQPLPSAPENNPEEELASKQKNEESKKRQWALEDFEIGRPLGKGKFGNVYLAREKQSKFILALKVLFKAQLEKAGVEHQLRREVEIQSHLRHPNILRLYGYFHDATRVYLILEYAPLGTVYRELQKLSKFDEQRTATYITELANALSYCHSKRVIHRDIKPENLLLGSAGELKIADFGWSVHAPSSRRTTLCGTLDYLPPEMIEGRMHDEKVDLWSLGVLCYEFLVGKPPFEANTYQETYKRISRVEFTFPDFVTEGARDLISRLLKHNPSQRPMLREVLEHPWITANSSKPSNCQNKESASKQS
inactive: [1] 0.077 | [2] -0.02 | [3] 0.059 | [4] -0.033 | entinostat -0.072 | vorinostat -0.06 | citarinostat -0.036 | silmitasertib 0.015 | [5] 0.105 | [6] -0.328 | entospletinib 0.282

AP2M1 (UniProt Q96CW1)
Sequence of UniProt Q96CW1 (Q96CW1 whole entry, looked up): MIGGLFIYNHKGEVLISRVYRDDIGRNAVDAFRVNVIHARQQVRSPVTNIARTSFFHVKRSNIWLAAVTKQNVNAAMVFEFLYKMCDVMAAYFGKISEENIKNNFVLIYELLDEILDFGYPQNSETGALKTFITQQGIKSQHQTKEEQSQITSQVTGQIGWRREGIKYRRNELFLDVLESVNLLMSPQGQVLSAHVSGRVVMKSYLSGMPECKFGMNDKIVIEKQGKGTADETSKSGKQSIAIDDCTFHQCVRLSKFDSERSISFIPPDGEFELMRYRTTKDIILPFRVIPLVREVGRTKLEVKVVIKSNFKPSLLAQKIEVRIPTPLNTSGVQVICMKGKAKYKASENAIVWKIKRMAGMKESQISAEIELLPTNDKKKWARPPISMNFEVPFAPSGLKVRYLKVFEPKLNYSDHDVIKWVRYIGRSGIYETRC
active: [1] -0.293 | [5] -0.237
inactive: [2] 0.004 | [3] 0.012 | [4] -0.003 | entinostat -0.007 | vorinostat 0.06 | citarinostat -0.004 | silmitasertib 0.029 | [6] -0.209 | entospletinib 0.025

ARL3 (UniProt P36405)
inactive: [1] 0.02 | [2] -0.005 | [3] -0.051 | [4] 0.006 | entinostat -0.024 | vorinostat -0.013 | citarinostat 0.05 | silmitasertib 0 | [5] -0.001 | [6] -0.022 | entospletinib 0.008
